Binding signal data for one sequence are collected here from paper PMC7862700, “An all-to-all approach to the identification of sequence-specific readers for epigenetic DNA modifications on cytosine”.

Holding throughout (experiment): DAPPL (digital affinity profiling via proximity ligation, sequencing); 10 mM Tris-HCl pH 7.5, 50 mM NaCl, 1 mM DTT, 4% glycerol, room temperature, 30 min; GST-TFs on glutathione beads, 16-mer random dsDNA library, 0.1% formaldehyde crosslink after washing; high values mean tight binding
One experiment addresses T1, FLI1 (Homo sapiens, UniProt Q01543 1-452).
T1 sequence: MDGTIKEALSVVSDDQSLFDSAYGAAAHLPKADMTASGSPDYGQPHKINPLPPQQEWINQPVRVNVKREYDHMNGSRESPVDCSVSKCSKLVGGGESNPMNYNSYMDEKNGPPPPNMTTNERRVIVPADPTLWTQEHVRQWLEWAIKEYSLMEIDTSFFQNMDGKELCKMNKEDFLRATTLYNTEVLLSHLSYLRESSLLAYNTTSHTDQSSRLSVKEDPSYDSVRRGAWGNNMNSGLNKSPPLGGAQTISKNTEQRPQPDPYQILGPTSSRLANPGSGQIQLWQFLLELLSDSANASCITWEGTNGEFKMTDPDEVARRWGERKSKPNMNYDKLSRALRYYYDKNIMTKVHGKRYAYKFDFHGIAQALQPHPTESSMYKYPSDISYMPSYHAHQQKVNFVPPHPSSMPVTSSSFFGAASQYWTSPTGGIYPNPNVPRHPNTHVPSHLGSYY
Conditions: protein: recombinant; tags: N-terminal GST; dsDNA, one strand shown. The procedure, abridged: (§1)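 Each value of binding signal is a hexamer's read frequency for a factor divided by the same hexamer's frequency in the tag-only sample. Barcoded, bead-captured GST fusions of human transcription factors made in yeast were pooled with that sample and incubated with 200 nmole of a random double-stranded 16-mer DNA library in Tris/NaCl/DTT/glycerol buffer at room temperature for 30 min. Washing, 0.1% formaldehyde crosslinking, proximity ligation, PCR and Illumina NextSeq500 sequencing followed.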

The target in the next experiment is T2, ELK1 (Homo sapiens, UniProt P19419 1-428).
T2 sequence: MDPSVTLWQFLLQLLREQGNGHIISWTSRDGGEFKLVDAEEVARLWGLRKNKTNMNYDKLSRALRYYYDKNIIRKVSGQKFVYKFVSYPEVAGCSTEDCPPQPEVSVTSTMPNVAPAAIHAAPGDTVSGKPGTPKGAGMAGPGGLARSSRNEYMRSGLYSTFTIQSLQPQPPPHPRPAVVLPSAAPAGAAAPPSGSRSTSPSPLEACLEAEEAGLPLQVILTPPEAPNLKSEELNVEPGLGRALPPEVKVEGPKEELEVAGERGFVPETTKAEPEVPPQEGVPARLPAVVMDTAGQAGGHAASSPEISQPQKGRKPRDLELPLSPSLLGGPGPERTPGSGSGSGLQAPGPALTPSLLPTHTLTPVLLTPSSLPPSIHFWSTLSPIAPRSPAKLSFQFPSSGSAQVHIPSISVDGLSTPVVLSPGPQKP
Conditions: protein: recombinant; tags: N-terminal GST; dsDNA, one strand shown. The procedure, abridged:
as §1

A further experiment deals with T3, GABPA (Homo sapiens, UniProt Q06546 1-454).
T3 sequence: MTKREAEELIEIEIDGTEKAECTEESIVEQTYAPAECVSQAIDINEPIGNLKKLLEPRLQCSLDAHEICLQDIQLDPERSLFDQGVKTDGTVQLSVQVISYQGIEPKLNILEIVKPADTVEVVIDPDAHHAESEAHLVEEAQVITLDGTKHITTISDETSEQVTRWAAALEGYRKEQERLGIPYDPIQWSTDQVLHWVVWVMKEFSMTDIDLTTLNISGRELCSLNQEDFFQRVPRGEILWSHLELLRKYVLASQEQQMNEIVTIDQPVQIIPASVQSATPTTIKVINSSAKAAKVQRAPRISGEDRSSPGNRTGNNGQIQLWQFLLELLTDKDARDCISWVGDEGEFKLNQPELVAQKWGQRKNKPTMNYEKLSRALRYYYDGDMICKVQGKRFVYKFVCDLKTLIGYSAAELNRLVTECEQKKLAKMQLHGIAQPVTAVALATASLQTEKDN
To be noted: protein: recombinant; tags: N-terminal GST; dsDNA, one strand shown. The procedure, abridged:
as §1

The target in the next experiment is T4, ERG (Homo sapiens, UniProt P11308 1-479).
T4 sequence: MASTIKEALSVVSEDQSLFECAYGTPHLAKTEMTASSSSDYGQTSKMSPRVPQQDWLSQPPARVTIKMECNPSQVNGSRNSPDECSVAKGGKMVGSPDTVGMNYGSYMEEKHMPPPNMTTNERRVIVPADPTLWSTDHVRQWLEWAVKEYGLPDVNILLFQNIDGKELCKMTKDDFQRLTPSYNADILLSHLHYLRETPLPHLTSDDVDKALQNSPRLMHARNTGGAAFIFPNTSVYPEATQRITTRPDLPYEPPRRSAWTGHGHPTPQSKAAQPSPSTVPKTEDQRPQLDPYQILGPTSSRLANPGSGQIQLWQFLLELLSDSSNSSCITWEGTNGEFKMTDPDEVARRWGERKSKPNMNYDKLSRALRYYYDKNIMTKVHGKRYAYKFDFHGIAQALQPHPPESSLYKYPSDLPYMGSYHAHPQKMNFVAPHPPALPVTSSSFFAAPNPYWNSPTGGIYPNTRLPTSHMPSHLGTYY
To be noted: protein: recombinant; tags: N-terminal GST; dsDNA, one strand shown. The procedure, abridged: as §1

The target of a further experiment is ELF1 (Homo sapiens, UniProt P32519 1-619). Conditions: protein: recombinant; tags: N-terminal GST; dsDNA, one strand shown. The method in brief: as §1
ELF1, sequence (P32519 whole entry): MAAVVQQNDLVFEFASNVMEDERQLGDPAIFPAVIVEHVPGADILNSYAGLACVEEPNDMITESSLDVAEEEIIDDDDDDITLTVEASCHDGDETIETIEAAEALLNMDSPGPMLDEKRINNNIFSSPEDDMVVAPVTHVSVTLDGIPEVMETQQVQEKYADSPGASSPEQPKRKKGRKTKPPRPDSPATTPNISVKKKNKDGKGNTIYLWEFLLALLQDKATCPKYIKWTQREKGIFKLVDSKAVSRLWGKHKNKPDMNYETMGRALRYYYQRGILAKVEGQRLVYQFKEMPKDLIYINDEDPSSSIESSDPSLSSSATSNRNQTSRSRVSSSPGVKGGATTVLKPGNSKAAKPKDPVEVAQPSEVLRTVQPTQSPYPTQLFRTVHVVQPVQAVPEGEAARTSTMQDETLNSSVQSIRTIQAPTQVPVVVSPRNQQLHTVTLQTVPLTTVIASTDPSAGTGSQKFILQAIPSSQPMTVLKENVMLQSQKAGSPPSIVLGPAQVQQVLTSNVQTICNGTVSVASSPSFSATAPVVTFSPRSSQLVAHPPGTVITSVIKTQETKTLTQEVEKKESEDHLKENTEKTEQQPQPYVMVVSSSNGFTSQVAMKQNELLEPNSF
The target of another experiment is T5, EHF (Homo sapiens, UniProt Q9NZC4 1-300).
T5 sequence: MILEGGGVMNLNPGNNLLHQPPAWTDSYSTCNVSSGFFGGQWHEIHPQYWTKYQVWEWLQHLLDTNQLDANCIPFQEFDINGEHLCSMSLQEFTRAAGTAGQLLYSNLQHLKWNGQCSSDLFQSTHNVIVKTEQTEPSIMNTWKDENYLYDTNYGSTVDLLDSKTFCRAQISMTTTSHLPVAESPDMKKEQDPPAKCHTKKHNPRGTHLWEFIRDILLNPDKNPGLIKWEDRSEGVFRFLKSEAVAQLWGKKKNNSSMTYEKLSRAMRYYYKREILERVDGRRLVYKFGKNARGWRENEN
To be noted: protein: recombinant; tags: N-terminal GST; dsDNA, one strand shown. The procedure, abridged:
as §1

The target of the next experiment is SPI1 (Homo sapiens, UniProt P17947 1-270). To be noted: protein: recombinant; tags: N-terminal GST; dsDNA, one strand shown. The method in brief: as §1
For a further experiment, the target named is SPIB (Homo sapiens, UniProt Q01892 1-262). To be noted: protein: recombinant; tags: N-terminal GST; dsDNA, one strand shown. The procedure, abridged: as §1
SPIB, sequence (Q01892 whole entry): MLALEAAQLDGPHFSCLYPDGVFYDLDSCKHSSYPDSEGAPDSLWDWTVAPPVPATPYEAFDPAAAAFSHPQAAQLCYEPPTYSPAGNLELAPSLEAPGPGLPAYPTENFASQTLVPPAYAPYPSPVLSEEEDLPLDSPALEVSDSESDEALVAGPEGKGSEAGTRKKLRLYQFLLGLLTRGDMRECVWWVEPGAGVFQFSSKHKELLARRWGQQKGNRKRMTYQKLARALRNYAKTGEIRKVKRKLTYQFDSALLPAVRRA
The target of a further experiment is HSF1 (Homo sapiens, UniProt Q00613 1-529). Conditions: protein: recombinant; tags: N-terminal GST; chain copies: 3; dsDNA, one strand shown. The procedure, abridged: as §1
HSF1, sequence (Q00613 whole entry): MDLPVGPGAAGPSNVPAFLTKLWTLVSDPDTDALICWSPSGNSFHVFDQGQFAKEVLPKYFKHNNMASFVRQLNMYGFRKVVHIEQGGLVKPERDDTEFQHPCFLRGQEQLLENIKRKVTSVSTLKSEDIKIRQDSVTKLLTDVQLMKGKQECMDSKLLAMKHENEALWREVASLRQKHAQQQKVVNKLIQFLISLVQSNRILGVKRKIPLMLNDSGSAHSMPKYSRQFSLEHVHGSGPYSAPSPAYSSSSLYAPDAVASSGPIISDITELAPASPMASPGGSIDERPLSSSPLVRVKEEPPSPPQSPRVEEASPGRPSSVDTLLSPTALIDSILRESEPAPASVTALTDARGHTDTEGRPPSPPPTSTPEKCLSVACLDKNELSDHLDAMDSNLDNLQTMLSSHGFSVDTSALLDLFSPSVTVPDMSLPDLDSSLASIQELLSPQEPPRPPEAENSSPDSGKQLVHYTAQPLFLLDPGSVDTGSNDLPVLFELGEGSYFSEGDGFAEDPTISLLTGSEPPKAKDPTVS
A further experiment deals with ELF4 (Homo sapiens, UniProt Q99607 1-663). Conditions: protein: recombinant; tags: N-terminal GST; dsDNA, one strand shown. The procedure, abridged:
as §1

ELF4, sequence (Q99607 whole entry): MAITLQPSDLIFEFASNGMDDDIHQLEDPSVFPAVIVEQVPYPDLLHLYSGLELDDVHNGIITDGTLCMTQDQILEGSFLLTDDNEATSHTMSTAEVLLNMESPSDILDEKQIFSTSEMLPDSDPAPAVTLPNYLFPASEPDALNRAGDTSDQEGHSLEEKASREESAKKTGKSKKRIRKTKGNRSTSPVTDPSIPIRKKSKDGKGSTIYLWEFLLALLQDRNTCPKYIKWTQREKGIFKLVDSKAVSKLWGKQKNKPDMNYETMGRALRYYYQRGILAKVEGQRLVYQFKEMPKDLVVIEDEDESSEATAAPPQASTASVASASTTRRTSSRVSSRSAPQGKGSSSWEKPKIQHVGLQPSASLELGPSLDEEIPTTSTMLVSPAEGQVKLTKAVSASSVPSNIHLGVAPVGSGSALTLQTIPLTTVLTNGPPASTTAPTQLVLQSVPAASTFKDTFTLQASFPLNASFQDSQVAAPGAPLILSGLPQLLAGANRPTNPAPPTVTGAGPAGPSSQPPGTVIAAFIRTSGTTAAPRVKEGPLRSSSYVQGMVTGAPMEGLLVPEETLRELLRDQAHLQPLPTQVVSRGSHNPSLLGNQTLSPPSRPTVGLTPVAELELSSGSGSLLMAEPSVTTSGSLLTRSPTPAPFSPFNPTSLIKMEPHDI

Regarding TCAGCT, the binding signal with FLI1 was 1.09 fold enrichment (6-mer frequency, TF over GST control); with ELK1, 1 fold enrichment (6-mer frequency, TF over GST control); with GABPA, 1.04 fold enrichment (6-mer frequency, TF over GST control); in the experiment with ERG, 1.06 fold enrichment (6-mer frequency, TF over GST control); with ELF1, 1.12 fold enrichment (6-mer frequency, TF over GST control); with EHF, 1.11 fold enrichment (6-mer frequency, TF over GST control). In addition, the binding signal was 1.04 fold enrichment (6-mer frequency, TF over GST control) with SPI1; 1.09 fold enrichment (6-mer frequency, TF over GST control) with SPIB; 1.07 fold enrichment (6-mer frequency, TF over GST control) with HSF1; 1.03 fold enrichment (6-mer frequency, TF over GST control) with ELF4.
